Data reported in PubChem BioAssay (NCATS).
Results filed as inconclusive are left out. A number with no mark means an inactive call. Activity calls are given as the source filed them. The call rests on the fitted dose curve; in most records, active means well fitted inhibition curve with a large enough effect; inconclusive means small, poorly fitted or top-dose-only effect; inactive means no such curve, though single readings can be large or run the other way.

Test: qHTS for Inhibitors of ATXN expression: Validation (AID 588378); further: nearly all actives have a fitted effect of over 75% in size
Settings: cell-based ATXN2 expression reporter assay, luminescence; series mostly up to 57.1 µM; activity change, negative = inhibition: at the top concentration
Description: Spinocerebellar ataxia type 2 (SCA2) is a multisystem neurodegenerative disease caused by a dominantly-acting mutation leading to expansion of a polyQ domain in the ataxin-2 protein (ATXN2). SCA2 patients develop progressive ataxia and later lose function in other neuronal systems. Prominent parkinsonian signs develop in some patients. Similar to many neurodegenerative disorders, no symptomatic or disease-modifying treatments are known.
The primary objective of project is to identify compounds inhibiting ATXN2 expression and to test them for efficacy in SCA2 mouse models. To this end, in a collaboration between Dr. Daniel Scoles and scientists at NCGC, a cell-based assay adapted to high-throughput screening has been developed to screen the NIH Molecular Libraries Small Molecule Repository (MLSMR).
NIH Chemical Genomics Center [NCGC]
NIH Molecular Libraries Probe Centers Network [MLPCN]
Assay Submitter (PI): Stefan Pulst and Daniel Scoles, University of Utah
4 ul of HEK293-ATXN2-FFLuc cell suspension (TBD cells/microL in phenol-red free DMEM) are dispensed into Greiner white solid bottom 1536-well assay plates, yielding a final well density of TBD cells/well. Plates are incubated for 2 hrs at 37 degrees C in 5% humidified CO2 to allow cell attachment. Compounds are then transferred via Kalypsys pin tool equipped with 1536-pin array (10nl slotted pins, V&P Scientific, San Diego, CA). In addition, duplicate serial dilutions of the control compounds ChemBridge 5553825, a previously identified ATXN2 expression inhibitor, and a known luciferase inhibitor, are pin-transferred. After incubation at 37 degrees C in 5% humidified CO2 for 24 hrs, CellTiter-Fluor reagent (1 ul) (Promega, Madison, WI) is then added and plates are incubated for 30 minutes, before being transferred to a ViewLux high-throughput CCD imager (PerkinElmer), wherein single end-point fluorescence measurements are acquired using the 405 nm excitation/525 nm emission filter set to assess cell viability. Next, Bright-Glo luciferase substrate detection reagent (3 ul) (Promega, Madison, WI) is added to each well and incubated for an additional 5 minutes. Luminescence is then measured on the ViewLux imager equipped with a clear emission filter using a 2 sec exposure.
On the % scale 0 is the no-effect control and ±100 the full control effect; potency means the concentration at half of the fitted maximal effect.

Row | Structure (SMILES) | activity change, negative = inhibition | Potency
1 | C[N+]1(CCCCC[N+]2(C)CCCC2)CCCC1 | 21.2% | 
2 | CCCC1O[C@@H]2C[C@H]3[C@@H]4CCC5=CC(=O)C=C[C@]5(C)[C@H]4[C@@H](O)C[C@]3(C)[C@]2(C(=O)CO)O1 (some centres undefined) | 9.49% | 
3 | CC1(C)CCC(NC(=O)[C@@H](N)CCC(=O)O)CC1 | -4.17% | 
4 | COC(=O)[C@H]1[C@H]2C[C@H]3c4[nH]c5ccccc5c4CCN3C[C@H]2CC[C@@H]1O | -17.8% | 
5 | CNCCC=C1c2ccccc2CCc2ccccc21 |  | 15.8 µM (active)
6 | CC[C@H](C)C(=O)O[C@H]1CCC=C2C=C[C@H](C)[C@H](CC[C@@H]3C[C@@H](O)CC(=O)O3)[C@H]21 | 26.6% | 
7 | CCCn1c(=O)[nH]c(=O)c2[nH]cnc21 | 5.47% | 
8 | N[C@@H](Cc1cnc[nH]1)C(=O)O | 2.74% | 
9 | C[C@@H]1C(=O)NC2=Nc3cccc(Cl)c3CN21 | 4.39% | 
10 | C[C@]12CC[C@@H]3c4ccc(O)cc4CC[C@H]3[C@@H]1CC[C@@H]2O | -9.39% | 
11 | C1CCc2nnnn2CC1 | -10.2% | 
12 | Nc1cc(Cl)c(NC2=NCCN2)c(Cl)c1 | -5.43% | 
13 | COc1cc2c(cc1O)CC[C@@H]1[C@@H]2CC[C@]2(C)[C@@H](O)CC[C@@H]12 | -2.58% | 
14 | O=C1CCC(c2ccc(-n3ccnc3)cc2)=NN1 | 3.93% | 
15 | N[C@H](CO)C(=O)O | 0.237% | 
16 | COc1cc(NS(C)(=O)=O)ccc1Nc1c2ccccc2nc2ccccc12 |  | 0.355 µM (active)
17 | CC(=O)O[C@H]1C[C@@H]2CC[C@@H]3[C@H](CC[C@@]4(C)[C@H]3C[C@H]([N+]3(C)CCCCC3)[C@@H]4OC(C)=O)[C@@]2(C)C[C@@H]1[N+]1(C)CCCCC1 | 24.6% | 
18 | CC(C)COC(=O)OCN1C(=O)CN(CCN2CC(=O)N(COC(=O)OCC(C)C)C(=O)C2)CC1=O | -2.24% | 
19 | O=C(O)c1cc2cc(Cc3cccnc3)ccc2o1 | 5.01% | 
